According to the supplement of paper PMC6555819:

What follows are sequences tested on PPARg:RXRa 90nM:30nM, anti-RXR (NR concentration 90 nM, RXRa partner concentration 30 nM) (assay: PBM binding z-score (relative to random genomic background probes); higher = stronger binding; sequences stand for … in GC…GCGATTGACAGCGTAGAATGAAGG).
Outline: (§1)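 Probes were double-stranded and carried 34-nt variable regions with direct-repeat seeds, single-nucleotide variants, half-site ablations and random human genomic background sequences, printed on custom Agilent 4×180K protein-binding microarrays. Arrays were incubated 1 h with ligand-free nuclear receptor dimers in PBS pH 7.4, 2% milk, 0.02% Triton X-100, 1 mM DTT, 0.2 mg/mL BSA and 0.4 mg/ml salmon testes DNA. Antibodies against each partner (one per run) detected binding, and scanned fluorescence was regression-normalized. Binding z-scores use the random background probes as reference.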

Sequence	PBM binding z-score
ATCGAAAGGTCGTGAGGTGTGTATACAGAAAGGC	2.81
GGAACGAGGGCAAAGGTGATAGCATCTGTCGACG	9.41
ATATGGAGGTTAAGGGTCATTCAGGTTGGTTCGC	10.3
ATCGAAAGGTCGTGAGGTGACTATACAGAAAGGC	3.39
CGTCAAAGTTCAACTAAGGTAACTTAAAGCACGC	4.39
CGGCCAAGGTCAAAGGTCAGTGAAGAGATGACGG	9.65
ATCTCTAGGTAAAGGTCAGTGAAAGATCGATAGA	6.41
CGTCCAAGGTCATAAGAGGTCAGTGAAGACAGAT	4.85
CCTAGTTGGCCAAGGTCACACACGCTATAGGTAC	1.94
CCTTACGGGTCACGGGGTTATAGCACGACGAGCG	6.75
TAGCCTAGGTCATTCAGGGGTCAGTATAGAAAGC	3.3
TCTAGTTGGTTACGGAGGTCACACACGACGGGTA	3.42
AATACAGGGTCGCTAGGCCAGAGTAGGTACGAAT	0.482
ATACCAAGGTGATCGTGAGTTCGTTGATACTAAC	-0.0417
CGTCCAAGGTCAATGCTAGGTCACTGAAAGCATT	3.62
TTACCAAGGTCAGCTGAGGTCGTTGATCCAACTC	2.92
ATCGAAAGGTCGACGAGTTGAGTATACACCGTTT	1.91
TTACAAAGGTGAGCTGAGGTCGTTGATCCAACTC	1.38
GGAACGAGGGCATTCGAGTTGATAGCATGGCGAT	-0.0469
CCGACTGGGGCAAAGGTTACCACACTCAGTACGA	9.24

Sequence	PBM binding z-score
CGTCAAAGTTCAACTAATGTAACGTAAAGCACGC	4.56
CCTTACGGGTCACTCTAGGTTATAGCATCGGAGT	2.76
GCTTACGGGTCAAAGGTTATAGTATGAATAGAAT	9.75
CCTACAGGGCCAAAGGTCATTGATTCCAATGCTC	9.99
TAGCCTAGGTCATGGGCCAGTTTACCACGCGAAC	2.88
CGTCCAAGGTAAGAGAGGTCAGTGAATGCCGAGT	0.249
CCGACGGGGGCAGAAAGGTTACCATACCATCCGG	2.16
CCTACTGGGCCAAAGGTCAGTGATTCCAATGCTC	12.5
AGTCAAAGTTCATCTTGGTAACGTAAGATATGCT	5.53
ATACCAAGGTTATCGTGAGGTCGTTGATACTAAC	1.07
TCTCGGAGGTCACGAAGGTCAGAGCTTTCCAGAG	6.59
CCTTGCGGGTCACTGACAGGTTATAGCATTTGGA	3.47
CTCGAAAGGTCGTCCTCAGGTGAGTATACCAAAC	2.43
CAAACTAGGTCACCGGAAAGTCAAAGTCCGCATG	7.23
TAGCCTAGGTCATTCAGGGGCCAGAATAGAAAGC	1.44
CACACTAGGTCAAGAGGTCAAAGTCCGCTTCCCG	8.14
CTCGAAAGGTCGTGCTCAGGTGAGTATGCCAAAC	2.67
CAAACTAGGTCACAGAGGTCGAAGTCCGTGCGTA	7.32
CGTCCAAGGTCAGAGAGGTCATTGAATGCCGAGT	3.33

What follows are sequences tested on PPARg:RXRa DBDmut IVT, anti-RXR (DBD mutation: RXRa K156A/R161A, NR concentration 270 nM, RXRa partner concentration 90 nM) in the same assay as above.
Outline: as §1

Sequence	PBM binding z-score
ATCGAAAGGTCGTGAGGTGTGTATACAGAAAGGC	0.0315
GGAACGAGGGCAAAGGTGATAGCATCTGTCGACG	5.67
ATATGGAGGTTAAGGGTCATTCAGGTTGGTTCGC	3.59
ATCGAAAGGTCGTGAGGTGACTATACAGAAAGGC	0.761
CGTCAAAGTTCAACTAAGGTAACTTAAAGCACGC	0.256
CGGCCAAGGTCAAAGGTCAGTGAAGAGATGACGG	3.94
ATCTCTAGGTAAAGGTCAGTGAAAGATCGATAGA	3.45
CGTCCAAGGTCATAAGAGGTCAGTGAAGACAGAT	3.48
CCTAGTTGGCCAAGGTCACACACGCTATAGGTAC	1.76
CCTTACGGGTCACGGGGTTATAGCACGACGAGCG	3.39
TAGCCTAGGTCATTCAGGGGTCAGTATAGAAAGC	2.45
TCTAGTTGGTTACGGAGGTCACACACGACGGGTA	1.85
AATACAGGGTCGCTAGGCCAGAGTAGGTACGAAT	0.129
ATACCAAGGTGATCGTGAGTTCGTTGATACTAAC	0.668
CGTCCAAGGTCAATGCTAGGTCACTGAAAGCATT	3.52
TTACCAAGGTCAGCTGAGGTCGTTGATCCAACTC	2.24
ATCGAAAGGTCGACGAGTTGAGTATACACCGTTT	0.59
TTACAAAGGTGAGCTGAGGTCGTTGATCCAACTC	1.9
GGAACGAGGGCATTCGAGTTGATAGCATGGCGAT	2.91
CCGACTGGGGCAAAGGTTACCACACTCAGTACGA	4.8

Sequence	PBM binding z-score
CGTCAAAGTTCAACTAATGTAACGTAAAGCACGC	0.546
CCTTACGGGTCACTCTAGGTTATAGCATCGGAGT	3.21
GCTTACGGGTCAAAGGTTATAGTATGAATAGAAT	4.49
CCTACAGGGCCAAAGGTCATTGATTCCAATGCTC	0.88
TAGCCTAGGTCATGGGCCAGTTTACCACGCGAAC	1.76
CGTCCAAGGTAAGAGAGGTCAGTGAATGCCGAGT	0.589
CCGACGGGGGCAGAAAGGTTACCATACCATCCGG	0.901
CCTACTGGGCCAAAGGTCAGTGATTCCAATGCTC	4.94
AGTCAAAGTTCATCTTGGTAACGTAAGATATGCT	0.418
ATACCAAGGTTATCGTGAGGTCGTTGATACTAAC	0.718
TCTCGGAGGTCACGAAGGTCAGAGCTTTCCAGAG	4.48
CCTTGCGGGTCACTGACAGGTTATAGCATTTGGA	4.94
CTCGAAAGGTCGTCCTCAGGTGAGTATACCAAAC	0.175
CAAACTAGGTCACCGGAAAGTCAAAGTCCGCATG	8.88
TAGCCTAGGTCATTCAGGGGCCAGAATAGAAAGC	1.69
CACACTAGGTCAAGAGGTCAAAGTCCGCTTCCCG	7.22
CTCGAAAGGTCGTGCTCAGGTGAGTATGCCAAAC	1.24
CAAACTAGGTCACAGAGGTCGAAGTCCGTGCGTA	8.27
CGTCCAAGGTCAGAGAGGTCATTGAATGCCGAGT	2.72
